The list is not random: actives were taken first. Their share in the collection is about 19%.
HepG2 viability = qHTS for Inhibitors of TGF-b: Cytotox Counterscreen | HepG2 CAGA-GFP viability, ATP luminescence, 18 h | Potency, µM (highest dose often 46.1 µM), inactives show at the top dose activity change, negative = cytotoxicity, most hits filed as cytotoxic | 0.76% of 410,000 active | AID 588856, 2011; further: potency means the concentration at half of the fitted maximal effect
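CellTiter-Glo luminescence gave cytotoxicity after 18 hours at 37 degrees C. The cells were HepG2 CAGA-GFP in 1% FBS DMEM, stimulated with 500 pg/mL TGF-beta after compound addition. %Activity was normalised to no-cell wells (complete cell-killing) and DMSO (no toxicity), and curves were fitted and classified.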
TGFb SMAD3 inh = qHTS for Inhibitors of TGF-b; HepG2 CAGA-GFP TGF-b/SMAD3 reporter, GFP fluorescence, 18 h; TGF-beta stimulated, 500 pg/mL final; 1.2% of 410,000 active; Potency, µM (titrated, usually from 46.1 µM), inactives show at the highest dose activity, negative = inhibition, actives largely listed as inhibitors; AID 588855, 2011; further: potency means the concentration at half of the fitted maximal effect; on the % scale 0 is the no-effect control and ±100 the full control effect; nearly all actives have a fitted effect of over 65% in size
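GFP signal (ex488/em500-530) from TGF-beta-stimulated HEPG2 CAGA-GFP cells, 500 pg/mL final, 18 h at 37 degrees C in DMEM plus 1% FBS, normalized to unstimulated and DMSO-stimulated controls.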
IL1B secr inh = qHTS for Inhibitors of Inflammasome Signaling: IL-1-beta AlphaLISA Primary Screen; THP-1 LPS/ATP IL-1B secretion, AlphaLISA, 16 h; active compounds read low; activity change, % at 57.5 µM; 4.7% of 360,000 active; in the data active means activity change below about -50%; inconclusive means mostly about -30% to -49%; further: on the % scale 0 is the no-effect control and ±100 the full control effect
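Secreted IL-1B measured by AlphaLISA bead assay after 16 h compound exposure of THP-1 cells; compounds (final up to 57.5 uM) added 1 h before LPS (250 ng/mL) and ATP (1.25 mM) stimulation; lower signal means less secretion.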
TDP1 inh = qHTS Assay for Inhibitors of Tyrosyl-DNA Phosphodiesterase (TDP1); AID 485290, 2010; recombinant TDP1, AlphaScreen DNA substrate cleavage; Potency, µM (highest dose often 130 µM), inactives show at the highest dose activity change, negative = inhibition, most hits filed as inhibitors; Tyrosyl-DNA phosphodiesterase 1 (Homo sapiens), Q9NUW8; 0.28% of 350,000 active; further: potency means the concentration at half of the fitted maximal effect; on the % scale 0 is the no-effect control and ±100 the full control effect; nearly all actives have a fitted effect of over 40% in size
Target sequence (Q9NUW8 whole entry, looked up): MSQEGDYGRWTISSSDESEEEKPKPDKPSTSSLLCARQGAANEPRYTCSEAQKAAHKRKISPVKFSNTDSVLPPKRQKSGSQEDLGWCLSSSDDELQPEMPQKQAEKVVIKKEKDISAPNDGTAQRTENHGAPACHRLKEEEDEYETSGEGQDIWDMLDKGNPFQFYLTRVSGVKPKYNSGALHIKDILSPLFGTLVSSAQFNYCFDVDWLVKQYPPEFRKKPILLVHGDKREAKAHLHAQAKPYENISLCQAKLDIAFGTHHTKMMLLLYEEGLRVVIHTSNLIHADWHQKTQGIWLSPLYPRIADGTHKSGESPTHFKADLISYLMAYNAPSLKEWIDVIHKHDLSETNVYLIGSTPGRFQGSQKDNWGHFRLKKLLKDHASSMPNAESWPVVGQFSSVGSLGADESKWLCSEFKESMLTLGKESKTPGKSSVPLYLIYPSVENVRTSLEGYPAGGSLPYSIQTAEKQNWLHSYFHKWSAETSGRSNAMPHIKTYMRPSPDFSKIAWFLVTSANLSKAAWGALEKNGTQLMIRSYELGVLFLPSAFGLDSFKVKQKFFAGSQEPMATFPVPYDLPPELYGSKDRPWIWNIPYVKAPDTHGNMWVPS
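Recombinant human Tdp1 (E. coli-expressed, 1 nM final) preincubated with compounds 15 min at room temperature, then 5'-biotin/3'-phosphotyrosine-FITC DNA substrate (15 nM final) added for 5 min. AlphaScreen beads (10 ug/ml final) added 10 min; cleavage lowers signal.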
DT40 TDP1 CPT = qHTS for Inhibitors of human tyrosyl-DNA phosphodiesterase 1 (TDP1): qHTS in cells in presence of CPT. Potency, µM (top dose mostly 46.2 µM), without a hit: at the top dose activity change, negative = growth inhibition, actives largely listed as inhibitors. 12% of 420,000 active. chicken DT40 Tdp1-/-;hTDP1 cells + 20 nM CPT, ATP luminescence, 48 h; further: potency means the concentration at half of the fitted maximal effect; on the % scale 0 is the no-effect control and ±100 the full control effect; nearly all actives have a fitted effect of over 55% in size
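Cell growth measured by CellTiter-Glo luminescence after a minimum 48 h, 37 C compound exposure with 20 nM CPT in Tdp1-knockout DT40 cells stably expressing hTDP1, seeded 400/well; qHTS titration format.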
DT40 TDP1 no CPT = qHTS for Inhibitors of human tyrosyl-DNA phosphodiesterase 1 (TDP1): qHTS in cells in absence of CPT. Potency, µM (highest dose often 46.2 µM), for inactives: top-dose activity change, negative = growth inhibition, most hits filed as inhibitors. 15% of 420,000 active. DT40 Tdp1-/- hTDP1 cells, no CPT, ATP luminescence, 48 h; further: potency means the concentration at half of the fitted maximal effect; on the % scale 0 is the no-effect control and ±100 the full control effect; nearly all actives have a fitted effect of over 55% in size
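Growth kinetics read by CellTiter-Glo luminescence after ≥48 hr at 37 °C. Cells: DT40 Tdp1-/- stably carrying human TDP1, 400 per well, compound exposure in the absence of CPT (DMSO vehicle).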
The depositor's hits bear a star; u = inconclusive; x = no result shown; [ ] = dose if it differs, or a comment. Unless noted, the call rests on the fitted dose curve; in most records, active means well fitted curve in the direction sought with a large enough effect; inconclusive means small, poorly fitted or top-dose-only effect, or another doubt; inactive means no such curve, though single readings can be large; an effect the other way counts as inactive or inconclusive.

SMILES	HepG2 viability	TGFb SMAD3 inh	IL1B secr inh	TDP1 inh	DT40 TDP1 CPT	DT40 TDP1 no CPT
CC1=NN(c2nc(-c3ccc(C)cc3)cs2)C(=O)C1N=Nc1ccc2ccccc2c1 (centres undefined)	-5.7%	2.9%	18.7	2.6%	u	u
Oc1ccc(C=NNc2nc3ccccc3s2)c(O)c1	-14.6%	-21.3%	-0.7	x	3.66µM*	4.11µM*
O=C(CSc1n[nH]c(-c2ccc(F)cc2)n1)NCCc1ccccc1	-3.2%	-19.6%	x	5.4%	-27.5%	u
O=C(SCC(O)C(O)CS)c1cccs1 (centres undefined)	-4.9%	16.4%	0.0	x	-1.1%	-2.6%
CCc1c(C)nc(Nc2nc(C)c3cc(OC)ccc3n2)[nH]c1=O	-6.0%	-14.8%	u	1.0%	u	20.6µM*
C=CCN(C(=O)Nc1ccc(F)cc1)C1CC(=O)N(c2ccc(OC)cc2)C1=O (centres undefined)	-1.9%	-10.1%	5.2	-1.0%	-1.9%	-12.4%
Cc1ccc(SC[C@H](Cc2ccccc2)N2CC[C@@H](NC(=O)OCc3ccccc3)CCC2=O)cc1	4.1%	-15.5%	x	x	17.8µM*	12.6µM*
COc1ccc(-c2cnc(C(O)c3ccccc3)[nH]2)cc1 (centres undefined)	-4.1%	-10.9%	-23.8	x	-19.0%	-4.6%
COc1ccc(-c2c(C(=O)c3ccccc3)[nH]c(N)c2C(=O)c2ccc(Br)cc2)cc1OC	x	x	3.5	x	u	u
O=C(c1ccccc1)c1c[nH]cc1-c1ccccc1	-2.6%	9.7%	1.0	-4.9%	0.0%	-12.4%
Cc1cc(N2CCOCC2)nc2ccc(NC(=O)C3CCCCC3)cc12	-0.4%	12.0%	x	0.2%	12.6µM*	10µM*
Cc1ccc2c(CC(=O)Nc3ccc(S(=O)(=O)N4CCC(C)CC4)cc3)coc2c1	-14.1%	u	x	2.5%	u	u
CC(C)(C)C(=O)NC(NC(=S)Nc1sc2c(c1C#N)CCCC2)C(Cl)(Cl)Cl (centres undefined)	-59.0%	-17.2%	4.8	5.8%	25.9µM*	u
Cc1cccc2c1-c1sc(C(=O)N3CCN(c4ccc(F)cc4)CC3)cc1CO2	-6.1%	-15.7%	x	-1.0%	3.0%	3.1%
Cc1ccnc(SCC(=O)N2CCN(c3cccc(Cl)c3)CC2)n1	-18.9%	-16.0%	0.0	3.3%	-30.0%	u
CCOc1ccc(OCC)c(NC(=O)CN2CCN(c3cccc(C)c3)CC2)c1	-16.1%	-14.8%	21.9	-12.3%[56.1 µM]	23.1µM*	16.4µM*
O=C(/C=C/c1ccccc1)Nc1cccc(C(=O)NCCc2ccccc2)c1	-34.4%	-19.1%	3.6	x	u	u
COc1ccc(NC(=O)c2nc(-c3ccc(C)cc3)n3c2CCCCC3)cc1	-21.5%	u	x	-2.6%	u	16.4µM*
CO[C@H]1COC(=O)[C@H](C)COC(=O)C/C=C\[C@@H](C)[C@H](OC)COC(=O)C/C=C\[C@@H]1C	x	x	x	3.7%[21 µM]	x	x
Cc1cc(Br)cn2c(Cc3ccccc3)c(C3CCCCC3)nc12	x	x	86.6	x	18.4µM*	16.4µM*
COc1ccc(OC)c(CCNC(=O)c2nc(-c3ccc(Cl)cc3)n3c2CCCCC3)c1	-9.4%	u	x	13.7%	10.3µM*	9.2µM*
